High-throughput results as filed in PubChem.
Most compounds without a hit are left out; they make up all but 4.6% or so of the library.
tim23-1 inh = tim23-1 yeast growth inhibition; S. cerevisiae tim23-1 growth, BacTiter-Glo luminescence, 24 h; inhibition, % at 20 µM; 1.3% of 330,000 active; AID 463212;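 active = growth inhibition of the mutant yeast at or above 50%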;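 note: temperature-sensitive mutant grown at 25 °C; plate controls were DMSO-treated mutant yeast for no effect and medium wells lacking yeast for full effect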
SKKanGAS inh = SKKanGAS growth inhibition. inhibition, % at 7.5 µM. AID 1662. 1.3% of 300,000 active. S. pyogenes SKKanGAS, kanamycin growth, BacTiter-Glo, 6 h;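 active = mean replicate score, as percent of positive control median, at least 50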;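 note: strain carries kanamycin resistance gene driven by streptokinase promoter and grows in 40 µg/ml kanamycin; loss of luminescence reflects streptokinase promoter inhibition or plain growth inhibition; 0% = median of DMSO wells and 100% = positive control at its reference dose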
TIM10 inh = TIM10 yeast growth inhibition; S. cerevisiae TIM10 strain growth, BacTiter-Glo luminescence, 24 h; 1.4% of 330,000 active; inhibition, % at 10 µM;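 active = inhibition of 40% or more at the single tested concentration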;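 note: wild-type TIM10 isogenic control strain grown at permissive 25 °C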
NALP3 yeast inh = blocks the NALP3 inflammasome reconstituted in yeast. Yeast reconstituted NLRP3/ASC/caspase-1, beta-gal luminescence, 24 h. inhibition, % at 10 µM. 0.39% of 330,000 active. AID 2825;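 active = inhibition of 50% or more; inactive = inhibition below 50%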;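 note: plate controls were induced DMSO wells for no effect and uninduced yeast grown without galactose for full effect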
tim10-1 inh = tim10-1 yeast growth inhibition; inhibition, % at 20 µM; S. cerevisiae tim10-1 ts strain growth, BacTiter-Glo, 24 h; 2.2% of 330,000 active;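 active = inhibition of at least 40%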;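 note: mutant grown at 25 °C; 0% = DMSO wells with yeast and 100% = wells holding no yeast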
tim10-1 confirm = confirmation of tim10-1 mutant yeast growth inhibitors. shares compounds with tim10-1 inh. S. cerevisiae tim10-1 ts strain growth, BacTiter-Glo, 24 h. inhibition, % at 20 µM. 56% of 7,400 active. AID 463213;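 active = inhibition of yeast growth at or above a set limit in either of two repeat tests at 20 µM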;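 note: tim10-1 mutant grown at permissive 25 °C to find synthetic lethal compounds; 0% = DMSO yeast wells and 100% = medium wells without yeast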
An asterisk follows results filed as active; . = no result given; ! = repeats disagree.

SMILES	tim23-1 inh	SKKanGAS inh	TIM10 inh	NALP3 yeast inh	tim10-1 inh	tim10-1 confirm
COc1cc(OC)cc(C(=O)NC2=NCCS2)c1	6.6	-3.6	11.4	10.9	9.4	.
Cc1ccc(C(=O)N/C(=C\c2ccccc2F)c2nc(=S)[nH][nH]2)cc1	21.4	-11.0	21.1	18.1	21.6	.
CC(C)N(Cc1ccccc1)C(=S)NC1CCCCC1	18.4	-3.1	15.8	-2.9	51.4*	25.5
COc1ccc(C(=O)/C=C2/c3ccccc3CC(C)(C)N2C)cc1	39.0	-1.3	20.4	13.1	46.7*	26.8
O=C(Nc1nc(-c2ccco2)c(-c2ccco2)s1)c1ccc(F)cc1F	25.4	.	16.4	5.4	40.2*	43.3*
COc1ccc(OC)c(-c2cc(C(=O)Nc3c(C)nn(Cc4ccccc4)c3C)no2)c1	15.6	-6.7	25.3	8.7	41.1*	10.1
N/C(=N\OC(=O)c1ccccc1)c1ccn[nH]1	12.1	-3.3	10.1	-0.3	6.8	.
O=C(Nc1cccc(S(=O)(=O)Nc2ccc(Cl)cc2)c1)c1cc2c(s1)CCCC2	24.6	65.4*	23.1	0.7	40.3*	15.7
COc1ccc(NC(=O)c2cc([N+](=O)[O-])ccc2O)cc1	45.7	74.3*	36.5	2.2	52.1*	50.8*
Cc1occc1C(=O)Nc1ccc(S(=O)(=O)N2CCCC2)cc1	20.2	-5.4	22.5	1.4	41.6*	26.6
Cc1[nH]c2ccccc2c1C(=O)C(C)OC(=O)c1ccccc1NCCO (configuration not stated)	14.2	-6.2	8.0	2.4	17.4	.
O=C(CN(C(=O)CNC(=O)c1ccco1)c1cccc(F)c1)NC1CCCCC1	1.8	0.7	9.9	4.0	-23.6	.
Cc1cc(C)cc(NC(=O)N(CCC#N)Cc2cccs2)c1	8.6	-1.9	17.9	2.6	19.4	.
CCCN(CC(=O)Nc1ccccc1C)C(=O)c1ccc2ccccc2n1	12.0	-6.3	-6.9	15.9	19.5	.
O=C(NCCOc1cccnc1)C1CCC(=O)N(Cc2ccccc2F)C1 (configuration not stated)	1.1	-1.2	7.8	15.1	-13.5	.
O=C1/C(=C/c2ccc(O)cc2)CCc2ccc([N+](=O)[O-])cc21	1.6	8.6	0.7	19.4	20.0	.
O=C(c1sc2ccccc2c1Cl)N1CCN(c2ccccc2F)CC1	29.7	0.3	3.2	8.5	42.4*	27.8
Cc1ccc(Cl)c(OCC(=O)Nc2ccc(S(=O)(=O)NC3=NCCCCC3)cc2)c1	-2.6	45.4	-3.1	18.5	-6.9	.
CC1CCC2(CC1)NC(=O)N(CC(=O)NCCc1ccccc1)C2=O (configuration not stated)	14.4	.	1.1	5.0	0.0	.
Cc1nn(Cc2ccc(Cl)cc2)c(C)c1NC(=O)c1c(-c2ccccc2)noc1C	30.2	-1.8	28.0	4.0	43.4*	43.5*
N#Cc1nc(-c2ccccc2Cl)oc1NCc1ccco1	42.1	3.1	-4.1	8.5	40.3*	29.1
O=C(CSCc1cccc(Br)c1)N/N=C/c1ccc2c(c1)OCO2	36.8	9.1	14.4	22.6	43.2*	36.5*
CCOc1ccc(NC(=O)CN(C)C(=O)CC(NC(=O)c2ccccc2)c2ccccc2)cc1OCC (configuration not stated)	13.3	0.4	0.1	2.8	0.0	.
CC(C)(C)N1CC23CCC(C[C@@H]2C1=O)O3 (some centres not stated)	18.7	9.8	4.5	10.4	-1.8	.
CN(Cc1ccccc1)C(=O)CSc1nc2c(c(C(F)(F)F)n1)CCc1ccccc1-2	22.0	29.4	4.3	12.0	43.5*	21.2
SMILES	tim23-1 inh	SKKanGAS inh	TIM10 inh	NALP3 yeast inh	tim10-1 inh	tim10-1 confirm
O=C(N=C1SCC(=O)N1c1ccccc1Cl)c1ccccc1	34.6	-2.1	8.4	18.7	41.9*	24.1
N#CC/C(N)=N/Nc1nc2ccccc2nc1Cc1ccccc1	22.8	12.8	17.3	6.1	33.4	.
CC1CCN(c2c([N+](=O)[O-])nn(-c3ccc4c(c3)OCCO4)[n+]2[O-])CC1	37.7	1.8	22.2	23.2	44.4*	29.1
O=C1/C(=C\c2ccc([N+](=O)[O-])cc2)CCc2ccccc21	41.8	5.1	36.9	20.6	46.6*	36.0*
N#C/C(=C\c1cccnc1)c1nc2c(s1)CCCC2	12.6	2.9	19.5	41.4	42.7*	31.9*
Cc1ccc(C(=O)O/N=C(\c2ccccc2)c2cccnc2)cc1	15.1	-11.0	1.3	17.4	41.9*	36.0*
O=[N+]([O-])c1ccccc1/C=C/C=N/n1c(-c2ccccc2)n[nH]c1=S	28.5	4.4	35.5	17.5	41.7*	36.4*
C=CCOC(=O)C(C#N)c1nc2ccccc2nc1N1CCCC1 (configuration not stated)	38.2	8.0	17.7	35.3	40.6*	27.8
O=C(CNC(=O)c1ccccc1F)NCCc1ccc(Cl)cc1Cl	17.6	2.7	6.8	11.7	-3.0	.
Cc1ccc(OCC(=O)NNC(=O)C2CSC3(C)CCC(=O)N23)cc1C (configuration not stated)	-5.0	.	-2.3	6.2	-15.8	.
COc1ccc2oc(C(=O)NC(C)c3ccccn3)c(C)c2c1 (configuration not stated)	29.8	.	8.9	20.2	2.1	.
Cc1nn(-c2ccc3ccccc3c2)c(=O)c2ccccc12	40.0	10.7	34.7	6.0	40.2*	27.9
C/C(=N\NC(=O)c1cc2ccccc2cc1O)c1ccccn1	28.9	101.9*	-21.8	19.9	60.0*	-29.6
CCCCNC(=S)N1CCn2cccc2C1c1ccc(F)cc1 (configuration not stated)	-2.3	10.3	15.4	1.0	43.7*	21.0
Cc1ccc(C)c(S(=O)(=O)N2CCN(C(=O)C3CCN(c4ncnc5sc(C)c(C)c45)CC3)CC2)c1	41.4	22.1	-70.4	8.2	47.0*	27.5
CC1CCCC(NC(=O)COC(=O)c2ccccc2[N+](=O)[O-])C1C (configuration not stated)	-5.8	1.9	-4.0	15.8	13.3	.
S=c1[nH]c(-c2ccccc2)cn1/N=C/c1ccccc1Br	24.9	10.8	15.3	19.2	41.9*	11.2
COC(=O)c1ccccc1NC(=O)C1CCCN(S(=O)(=O)c2ccccc2)C1 (configuration not stated)	39.5	6.3	8.8	29.2	40.2*	28.6
COc1ccc(CN(CC2CCCO2)C(=O)c2cc3sccc3n2C)c(OC)c1 (configuration not stated)	21.7	2.1	31.6	3.7	45.3*	29.4
COc1cccc(NC(=O)CSc2nc3ccccc3cc2Cc2ccccc2)c1	0.1	34.3	8.6	12.7	15.1	.
